Assay results published in PubChem BioAssay (NCATS).
Results filed as inconclusive are left out. Calls of active or inactive are those of the source. Unless noted, calls come from the whole dose curve; as a rule, active = well fitted curve in the direction sought with a large enough effect; inconclusive = small, poorly fitted or top-dose-only effect, or another doubt; inactive = no such curve, though single readings can be large; an effect the other way counts as inactive or inconclusive.

How the values were obtained:
[1] = Confirmation and Secondary Assay for Modulators of Hemoglobin Beta Chain Splicing at IVS2 654 locus (AID 910);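 note: per-well total GFP intensity by laser scanning cytometry after 2-day treatment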
How it was run: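 HeLa cells stably carrying EGFP interrupted by mutant beta-globin IVS2-654 intron (CMV-driven) were treated with compound for 2 days at 37C; corrected splicing was scored as total peak GFP intensity per well (488 nm excitation, 500-520 nm emission).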

[2] = target: Guanine nucleotide-binding protein G(i) subunit alpha-1 (Homo sapiens) (UniProt P63096); experiment: qHTS Assay for Inhibitors of RGS12 GoLoco Motif Activity (Green Fluorophore) (AID 879);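 note: negative values mean loss of peptide binding seen as reduced polarization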
Sequence of Guanine nucleotide-binding protein G(i) subunit alpha-1 (Homo sapiens) (P63096 whole entry, looked up): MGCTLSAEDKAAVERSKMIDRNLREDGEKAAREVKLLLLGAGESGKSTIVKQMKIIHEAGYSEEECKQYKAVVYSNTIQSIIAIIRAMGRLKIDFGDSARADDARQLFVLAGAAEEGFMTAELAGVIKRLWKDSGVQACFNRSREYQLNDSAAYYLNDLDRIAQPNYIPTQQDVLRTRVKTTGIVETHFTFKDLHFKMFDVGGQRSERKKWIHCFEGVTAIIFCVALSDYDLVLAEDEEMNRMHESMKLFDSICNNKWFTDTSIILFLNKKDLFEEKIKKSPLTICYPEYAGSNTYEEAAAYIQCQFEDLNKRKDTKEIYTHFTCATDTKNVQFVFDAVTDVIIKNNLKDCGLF
How it was run: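 Fluorescence polarization assay: 50 nM Gαi1 with 10 nM FITC-labeled RGS12 GoLoco peptide in 10 mM Tris pH 7.5, 150 mM NaCl, 0.1 mM GDP, 0.05% NP40, 10 min at room temperature with compound.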

[3] = qHTS Assay for Identification of Small Molecule Agonists for Thrombopoietin (TPO) Signaling Pathway (AID 917)
How it was run: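 Activators of TPO signaling were sought in murine Ba/F3 cells transfected with the human receptor, using a luciferase gene driven by the Glycoprotein IIb promoter; 24-hr compound exposure at 37 C alongside 26 pM TPO, in IL-3-free medium.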

[4] = target: Muscarinic acetylcholine receptor M1 (Rattus norvegicus) (UniProt P08482); experiment: qHTS Assay for Antagonists of Acetylcholine Muscarinic M1 Receptor: Kinetic Measurement of Intracellular Calcium Response (AID 943);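 note: Fluo-4 calcium signal as peak divided by basal fluorescence over 4 min; series mostly up to about 35 µM; nearly all actives have a fitted effect of over 75% in size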
Sequence of Muscarinic acetylcholine receptor M1 (Rattus norvegicus) (P08482 whole entry, looked up): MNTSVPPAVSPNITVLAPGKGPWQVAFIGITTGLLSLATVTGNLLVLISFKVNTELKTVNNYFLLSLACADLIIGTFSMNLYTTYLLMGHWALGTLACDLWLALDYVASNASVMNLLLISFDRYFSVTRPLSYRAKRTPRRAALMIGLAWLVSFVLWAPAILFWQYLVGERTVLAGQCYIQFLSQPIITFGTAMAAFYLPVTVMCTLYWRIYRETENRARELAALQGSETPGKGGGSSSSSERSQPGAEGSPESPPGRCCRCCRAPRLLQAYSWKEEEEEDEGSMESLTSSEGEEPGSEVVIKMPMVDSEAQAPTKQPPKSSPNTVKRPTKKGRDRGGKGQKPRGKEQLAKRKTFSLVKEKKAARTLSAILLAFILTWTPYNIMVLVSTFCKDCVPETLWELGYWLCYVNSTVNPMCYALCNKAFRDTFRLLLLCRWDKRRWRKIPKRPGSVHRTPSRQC
How it was run: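 CHO cells stably expressing rat M1 were loaded with no-wash Fluo-4 dye for 1 h at 37C, pre-incubated 10 min with compound, then challenged with EC80 carbachol (100 nM final); kinetic calcium read 4 min, peak/basal ratio.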

[5] = target: Muscarinic acetylcholine receptor M1 (Rattus norvegicus) (UniProt P08482); experiment: qHTS Assay for Antagonists of Acetylcholine Muscarinic M1 Receptor: Measurement of IP-One Response (AID 944); note: nearly all actives have a fitted effect of over 75% in size
How it was run: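 CHO cells expressing rat M1 receptor, recovered overnight, were pre-incubated 10 min with compound, then stimulated 30 min with carbachol at EC80 (200 nM) in LiCl-containing buffer, pH 7.4. IP1 accumulation was read by HTRF (620/665 nm).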

[6] = target: Pyruvate kinase (Leishmania mexicana) (UniProt Q27686); experiment: qHTS Validation Assay for Inhibitors of Leishmania Mexicana Pyruvate Kinase (AID 945)
Sequence of Pyruvate kinase (Leishmania mexicana) (Q27686 2-499 E452W): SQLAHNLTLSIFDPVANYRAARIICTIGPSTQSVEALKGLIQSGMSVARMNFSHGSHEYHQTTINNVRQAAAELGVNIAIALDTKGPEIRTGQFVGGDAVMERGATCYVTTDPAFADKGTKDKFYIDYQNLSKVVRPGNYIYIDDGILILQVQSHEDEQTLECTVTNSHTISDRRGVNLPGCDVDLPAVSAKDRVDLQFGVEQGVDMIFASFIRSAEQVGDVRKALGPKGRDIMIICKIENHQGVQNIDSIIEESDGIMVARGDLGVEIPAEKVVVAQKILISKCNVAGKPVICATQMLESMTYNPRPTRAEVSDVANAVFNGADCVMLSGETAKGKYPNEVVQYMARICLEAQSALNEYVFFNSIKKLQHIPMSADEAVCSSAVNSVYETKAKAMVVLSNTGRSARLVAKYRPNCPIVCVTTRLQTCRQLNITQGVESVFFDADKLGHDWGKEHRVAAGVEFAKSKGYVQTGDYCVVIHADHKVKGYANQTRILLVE
How it was run: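 Mutant LmPYK (E451W), 0.2 nM, plus 0.5 mM PEP and 0.1 mM ADP in 50 mM imidazole pH 7.2 containing 0.01% Tween 20 and 0.05% BSA. Incubated 1 h at room temperature; luminescence via PKLight, normalized to DMSO.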

[7] = target: Pyruvate kinase PKM (Homo sapiens) (UniProt P14618); experiment: qHTS Assay for Activators of Human Muscle Pyruvate Kinase (AID 954; active = well fitted curve in the direction sought with a large enough effect, not every such curve was filed as active)
Sequence of Pyruvate kinase PKM (Homo sapiens) (P14618 whole entry, looked up): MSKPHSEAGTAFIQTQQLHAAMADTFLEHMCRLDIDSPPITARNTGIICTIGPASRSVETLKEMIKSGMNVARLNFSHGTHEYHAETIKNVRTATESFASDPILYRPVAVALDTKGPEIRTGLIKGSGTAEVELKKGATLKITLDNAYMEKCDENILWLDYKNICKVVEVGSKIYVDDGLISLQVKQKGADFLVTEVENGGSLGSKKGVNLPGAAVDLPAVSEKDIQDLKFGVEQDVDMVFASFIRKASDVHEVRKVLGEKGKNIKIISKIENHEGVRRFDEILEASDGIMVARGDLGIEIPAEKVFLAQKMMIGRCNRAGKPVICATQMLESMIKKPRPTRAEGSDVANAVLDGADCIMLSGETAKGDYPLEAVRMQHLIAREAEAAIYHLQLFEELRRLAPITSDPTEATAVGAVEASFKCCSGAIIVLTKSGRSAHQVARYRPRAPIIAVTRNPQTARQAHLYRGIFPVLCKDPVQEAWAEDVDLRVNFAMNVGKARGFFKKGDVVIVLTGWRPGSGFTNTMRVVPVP
How it was run: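 Purified human PKM2 (0.1 nM) with 0.5 mM PEP (Km) and 0.1 mM ADP in 50 mM imidazole pH 7.2, KCl, MgCl2, 1 h at room temperature; ATP formed read by coupled luciferase luminescence. Normalized to no-enzyme/110 uM thiadiazolimine inhibition; 0.3 nM enzyme column for activation.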

[8] = target: Alpha-galactosidase A (Homo sapiens) (UniProt P06280); experiment: Counterscreen for Glucocerebrosidase Inhibitors: qHTS Assay for Human alpha-Galactosidase at pH 4.5 (AID 992)
Sequence of Alpha-galactosidase A (Homo sapiens) (P06280 whole entry, looked up): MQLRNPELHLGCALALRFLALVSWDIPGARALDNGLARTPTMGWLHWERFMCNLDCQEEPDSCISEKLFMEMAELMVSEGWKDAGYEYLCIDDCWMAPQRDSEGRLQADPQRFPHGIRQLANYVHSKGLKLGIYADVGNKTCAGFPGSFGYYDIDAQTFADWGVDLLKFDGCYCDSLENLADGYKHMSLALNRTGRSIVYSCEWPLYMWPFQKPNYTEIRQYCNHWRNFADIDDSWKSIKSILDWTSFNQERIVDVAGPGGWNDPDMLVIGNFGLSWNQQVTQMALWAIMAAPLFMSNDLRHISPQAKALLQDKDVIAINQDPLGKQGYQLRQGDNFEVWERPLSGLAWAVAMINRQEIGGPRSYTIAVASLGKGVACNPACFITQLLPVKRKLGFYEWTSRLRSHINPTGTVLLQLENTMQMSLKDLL
How it was run: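 Human enzyme (2 nM) with 80 uM 4-methylumbelliferyl alpha-D-galactopyranoside in 50 mM citric acid, 0.005% Tween-20, pH 4.5, 20 min at room temperature. Compounds 0.7 nM–77 uM; fluorescence Ex 365/Em 440 after pH 10 stop; AC50 from Hill fits.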

[9] = target: alpha-glucosidase (Oryza sativa, rice) (UniProt Q653V4); experiment: Counterscreen for Glucocerebrosidase Inhibitors: qHTS Assay for Rice alpha-Glucosidase at pH 5.0 (AID 997)
How it was run: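 Rice alpha-glucosidase (4 nM final) with 400 uM 4-methylumbelliferyl-alpha-D-glucopyranoside in citrate buffer pH 5.0, 20 min at room temperature, stopped at pH 10; fluorescence 365/440 nm, compounds 0.7 nM–77 uM, AC50 from Hill fits.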

Measured: Potency

CN(C)c1ccc(-c2nc(Nc3ccncc3)c3ccccc3n2)cc1
inactive: [1]

C[C@H](Oc1ccc(Oc2cnc3ccc(Cl)cc3n2)cc1)C(=O)O
not listed: [1]
inactive: all other assays above
